Test results published in the supplement of paper PMC7366291.
Counter-ions that a name gives are not always drawn. ± gives the standard deviation or the standard deviation of the averaged measurements.

Key:
Settings in all cases: 25 µM; exposure: 24-48 hpf
[1] = tested on: Danio rerio Tg(wt1b:EGFP) embryo, pronephros; assay: glomerular separation, fold change vs DMSO control; higher = glomeruli further apart (abnormal)
In short: (§1)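 Dechorionated Tg(wt1b:EGFP) zebrafish embryos were incubated at 28.5°C from 24 to 48 hpf with 25 μM compound in HEPES-buffered E3 containing 0.5% DMSO and 0.003% PTU. Distances and angles between 16 manually set points on maximum projections of dorsal pronephros images were measured in Fiji, with values over 2 SD from the feature mean excluded. Each feature is a fold change relative to the mean of same-day DMSO-treated embryos.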

[2] = tested on: Danio rerio Tg(wt1b:EGFP) embryo, pronephros; assay: glomerular width (mean of left and right), fold change vs DMSO control; higher = wider glomerulus
In short: as §1

[3] = tested on: Danio rerio Tg(wt1b:EGFP) embryo, pronephros; assay: fraction of imaged embryos annotated as normal kidney; higher = less nephrotoxic; extreme values may be limits of the assay
In short: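 Zebrafish embryos carrying Tg(wt1b:EGFP) were dechorionated and exposed to 25 μM compound (0.5% DMSO) between 24 and 48 hpf at 28.5°C. Their pronephroi were imaged by widefield fluorescence, and each embryo was classed by hand from maximum projections. The measure is the fraction of embryos per treatment falling in the normal-kidney category.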

[4] = tested on: Danio rerio Tg(wt1b:EGFP) embryo, pronephros; assay: pronephric angle neck segment to proximal convoluted tubule (mean of left and right), fold change vs DMSO control; higher = larger pronephric angle
In short: as §1

SMILES	glomerular separation [1]	glomerular width [2]	fraction of imaged embryos annotated as normal kidney [3]	pronephric angle neck segment [4]
CN1CCN(c2c(F)cc3c(=O)c(C(=O)O)cn(CCF)c3c2F)CC1 [Fleroxacin]	0.566 ± 0.3	0.977 ± 0.049	0.917	1.049 ± 0.0028
OCCN1CCN(CCCN2c3ccccc3Sc3ccc(Cl)cc32)CC1 [Perphenazine]	0.838 ± 0.23	1.07 ± 0.063	0.917	1.03 ± 0.012
C=C(NC(=O)C(=C)NC(=O)c1csc(C2=N[C@@H]3c4csc(n4)[C@H]4NC(=O)c5csc(n5)[C@H]([C@](C)(O)[C@@H](C)O)NC(=O)[C@H]5CSC(=N5)/C(=C/C)NC(=O)[C@H]([C@@H](C)O)NC(=O)c5csc(n5)[C@]3(CC2)NC(=O)[C@H](C)NC(=O)C(=C)NC(=O)[C@H](C)NC(=O)[C@H]([C@@H](C)CC)N[C@@H]2C=Cc3c([C@H](C)O)cc(nc3[C@H]2O)C(=O)O[C@@H]4C)n1)C(N)=O [Thiostrepton]	1.02 ± 0.32	1.02 ± 0.056	0.917	1.01 ± 0.12
CC[N+](C)(CC)CCC[n+]1c(-c2ccccc2)c2cc(N)ccc2c2ccc(N)cc21 [Propidium iodide]	0.946 ± 0.41	1.16 ± 0.087	0.727	0.959 ± 0.036
N=C(N)NCc1cccc(I)c1 [Iobenguane sulfate]	0.901 ± 0.19	1.02 ± 0.015	1	1.02 ± 0.035
COC(=O)CCc1ccc(OCC(O)CNC(C)C)cc1 (stereo not given) [Esmolol hydrochloride]	0.66 ± 0.2	1.15 ± 0.035	0.75	0.986 ± 0.013
NCCc1c[nH]cn1 [Histamine dihydrochloride]	1.1 ± 0.25	0.9518 ± 0.0028	0.833	1.03 ± 0.03
CN1CCc2cccc3c2[C@H]1Cc1ccc(O)c(O)c1-3 [R(-) Apomorphine hydrochloride hemihydrate]	0.765 ± 0.25	0.954 ± 0.018	0.833	0.933 ± 0.042
Nc1ccccc1S(N)(=O)=O [2-Aminobenzenesulfonamide]	0.99 ± 0.24	1.02 ± 0.072	0.917	1.052 ± 0.00059
CC(C)(C)NC(=O)[C@H]1CC[C@H]2[C@@H]3CC[C@H]4NC(=O)C=C[C@]4(C)[C@H]3CC[C@]12C [Finasteride]	0.797 ± 0.34	0.937 ± 0.018	0.917	1.04 ± 0.023
Cc1cc(=O)oc2cc(O)ccc12 [Hymecromone]	0.837 ± 0.36	1 ± 0.013	0.909	0.98 ± 0.01
Cc1cc(C(=O)NNCc2ccccc2)no1 [Isocarboxazid]	1.01 ± 0.72	1.21 ± 0.067	0.25	1.382 ± 0.0021
CN1CCCCC1CCN1c2ccccc2Sc2ccc([S+](C)[O-])cc21 (stereo not given) [Mesoridazine besylate]	1.4 ± 1	0.916 ± 0.033	0.833	1.02 ± 0.033
Cc1cc(/C=C/c2ccc3cc(N(C)C)ccc3[n+]2C)c(C)n1-c1ccccc1 [Pyrvinium pamoate]	1.12 ± 0.41	0.975 ± 0.021	0.833	1.02 ± 0.034
CCOC(=O)OC(C)OC(=O)[C@@H]1N2C(=O)[C@@H](NC(=O)[C@H](N)c3ccccc3)[C@H]2SC1(C)C (stereo not given in full) [Bacampicillin hydrochloride]	0.948 ± 0.29	1.01 ± 0.017	0.917	0.968 ± 0.034
CC(C)NCC(O)COc1cccc2[nH]ccc12 (stereo not given) [Pindolol]	0.674 ± 0.2	0.901 ± 0.021	0.909	0.984 ± 0.025
CCN(CCO)CCCC(C)Nc1ccnc2cc(Cl)ccc12 (stereo not given) [Hydroxychloroquine sulfate]	1.03 ± 0.49	1.038 ± 0.0043	0.833	0.935 ± 0.055
Cc1[nH]c(=O)c(C#N)cc1-c1ccncc1 [Milrinone]	1.13 ± 0.36	1.01 ± 0.047	0.917	0.9759 ± 0.0011
O=C1C(O)=C([C@H]2CC[C@H](c3ccc(Cl)cc3)CC2)C(=O)c2ccccc21 [Atovaquone]	1.05 ± 0.35	0.992 ± 0.027	0.917	0.959 ± 0.017
CCN(CC)C(=O)c1ccc(O)c(OC)c1 [Ethamivan]	1.08 ± 0.29	1.1 ± 0.019	0.818	1.019 ± 0.0025
Cc1nc(=O)c2cc(CN(C)c3ccc(C(=O)N[C@@H](CCC(=O)O)C(=O)O)s3)ccc2[nH]1 [Raltitrexed]	0.711 ± 0.3	1.08 ± 0.017	0.917	0.9802 ± 0.0082
CC(C)NC[C@H](O)COc1cccc2ccccc12 [(S)-propranolol hydrochloride]	0.888 ± 0.27	1.03 ± 0.017	0.75	0.9744 ± 0.0062
CCCCN1CCCCC1C(=O)Nc1c(C)cccc1C (stereo not given) [Bupivacaine hydrochloride]	1.23 ± 0.54	0.946 ± 0.021	0.667	1.01 ± 0.13
COc1ccc(C(=O)c2ccccc2O)c(O)c1 [Dioxybenzone]	2.57 ± 1.9	0.84 ± 0.044	0.417	1.09 ± 0.018
Cc1nccn1CC1CCc2c(c3ccccc3n2C)C1=O (stereo not given) [Ondansetron Hydrochloride]	1.05 ± 0.35	1.011 ± 0.01	0.833	0.96132 ± 0.00094
CC(Cc1cccc(C(F)(F)F)c1)NCCOC(=O)c1ccccc1 (stereo not given) [Benfluorex]	0.843 ± 0.23	1 ± 0.03	0.917	1.04 ± 0.045
C[C@@H]1CN(c2c(F)c(N)c3c(=O)c(C(=O)O)cn(C4CC4)c3c2F)C[C@H](C)N1 [Sparfloxacin]	0.812 ± 0.23	0.92 ± 0.019	1	1.04 ± 0.024
CS(=O)(=O)OCCCCOS(C)(=O)=O [Busulfan]	0.771 ± 0.21	0.97453 ± 0.00036	0.75	0.943 ± 0.034
CCS(=O)(=O)CCn1c([N+](=O)[O-])cnc1C [Tinidazole]	0.882 ± 0.35	1.04 ± 0.036	0.833	1.02 ± 0.037
CS(=O)(=O)c1ccc([C@@H](O)[C@@H](CF)NC(=O)C(Cl)Cl)cc1 [Florfenicol]	1.03 ± 0.47	1.01 ± 0.083	1	1.01 ± 0.034
